From PubChem BioAssay
Hits are enriched below; roughly 1.2% of the tested compounds scored in any of these assays.
Rv3671c inh = inhibits the M. tuberculosis serine protease Rv3671c; P9WHR9; inhibition, % at 5.96 µM; 0.048% of 320,000 active; in the data active means inhibition above about 38%;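 further: extracellular domain of Rv3671c used as enzyme; 0% = enzyme with DMSO and 100% = no enzyme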
RecA intein inh = Mtb RecA intein splicing inhibition; P9WHJ3; inhibition, % (test concentration not listed); 0.75% of 290,000 active; cell-free RecA intein splicing, fluorescence; in the data active means inhibition above about 30%; inconclusive means no clear call, values can overlap the other calls;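 further: 0% = vehicle wells and 100% = reference inhibitor control wells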
UGM FP inh = blocks M. tuberculosis UGM enzyme. inhibition, % at 10 µM. 0.06% of 320,000 active. AID 504406. purified UGM, fluorescence polarization probe displacement. P9WIQ1; in the data active means inhibition above about 10%, passing the limit was not always enough; inconclusive means no clear call, values can overlap the other calls
Target sequence (P9WIQ1 whole entry, looked up): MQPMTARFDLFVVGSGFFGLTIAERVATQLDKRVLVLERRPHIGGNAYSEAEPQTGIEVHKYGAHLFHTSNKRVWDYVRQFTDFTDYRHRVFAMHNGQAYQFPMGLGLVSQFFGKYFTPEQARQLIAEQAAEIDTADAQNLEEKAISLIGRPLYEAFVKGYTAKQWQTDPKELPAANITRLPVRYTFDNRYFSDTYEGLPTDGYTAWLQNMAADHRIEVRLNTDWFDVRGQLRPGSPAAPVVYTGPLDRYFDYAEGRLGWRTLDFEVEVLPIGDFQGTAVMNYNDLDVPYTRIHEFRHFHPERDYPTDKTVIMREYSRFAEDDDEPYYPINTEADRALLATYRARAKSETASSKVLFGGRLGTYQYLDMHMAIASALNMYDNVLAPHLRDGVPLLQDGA
Mtb bLac sens = beta-lactam sensitization of Mtb H37Rv; M. tuberculosis H37Rv growth with meropenem, percent inhibition; inhibition, % at 25 µM; 0.27% of 330,000 active; call rule not given here;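 further: growth measured after seven days incubation then overnight dye step; 0% = bacteria only wells and 100% = bacteria with antibiotic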
CCHF vOTU inh-1 = CCHFV vOTU protease inhibition. Pep-AMC fluorescence. 0.55% of 370,000 active. inhibition, % at 11.5 µM. AID 651958; further: 0% = vehicle wells with enzyme and 100% = no enzyme wells
CCHF vOTU inh-2 = CCHFV vOTU protease inhibition, confirmation; shares compounds with CCHF vOTU inh-1; Recombinant CCHFV vOTU, Pep-AMC fluorescence; 17% of 1,900 active; inhibition, % at 11.5 µM
The depositor's hits bear a star; ? = inconclusive; . = not tested or not shown. Unless noted, no stated cut-off is given here; in the data, active means inhibition above about 30%; inactive means the rest.

SMILES	Rv3671c inh	RecA intein inh	UGM FP inh	Mtb bLac sens	CCHF vOTU inh-1	CCHF vOTU inh-2
CCC(=O)NC1=C(Cl)C(=O)C(NC(=O)CC)=C(Cl)C1=O	.	.	.	.	97*	9
c1ccc2c(c1)N=C(N1CCN(Cc3ccc4c(c3)OCO4)CC1)c1ccccc1S2	.	.	.	.	-1	.
CCN(C(=S)NC(=O)c1ccco1)c1cccc2ccccc12	0	.	4	52	46*	-44
COc1cccc(-c2ncc3ccccc3c2COC(=O)c2ccc(C(C)(C)C)cc2)c1	-5	.	1	-6	4	.
Cc1ccc(F)c(S(=O)(=O)NC(=O)C2(C)CCN2C(=O)C2(c3ccc(Cl)cc3)CC2)c1 (stereo unspecified)	.	.	.	.	30*	-9
Nc1nc(Nc2ccccc2)n[nH]1	-1	-5	-3	-10	32*	-22
N#Cc1ccc(Cn2ccc3ccc(-c4ccc5ccn(C(=O)c6ccccc6)c5c4)cc32)cc1	.	.	.	.	2	.
COC1=CC(=Cc2c(N)n3nc(CC(=O)N4CCCCC4)sc3nc2=O)C=C(OC)C1=O	0	-2	-37	1	34*	4
C#CCNC(=O)C[C@@H]1C[C@@]2(C(=O)OCC)CCCC=C2N(CCCCCCCC)C1=O	.	.	.	.	31*	15
CCCCCCCCN1C(=O)[C@H](CC(=O)NCCCOCCCC)C[C@@]2(C(=O)OC)CC(C)(C)CC=C12	.	.	.	.	22	.
O=C(C1=C(O)C(=O)N(CCN2CCOCC2)C1c1ccccn1)c1cccs1 (stereo unspecified)	-7	0	-1	-5	31*	-10
CCOC(=O)c1ccc(N2C(=O)c3n[nH]c(-c4ccco4)c3C2c2cccc([N+](=O)[O-])c2)cc1 (stereo unspecified)	-81	25	-1	100	36*	-1
Cc1c(C=O)c(=O)n(-c2ccccc2)n1-c1ccccc1	4	-1	1	2	32*	-19
CN(C(=O)Nc1ccccc1)C1CCS(=O)(=O)C1 (stereo unspecified)	1	-1	-1	-8	5	.
CC(NC(=O)COC(=O)C1CCN(c2ccc(C(F)(F)F)cn2)CC1)c1ccccc1 (stereo unspecified)	.	.	.	.	18	.
Cc1ccc(C2=N/C(=C\c3coc4ccccc4c3=O)C(=O)O2)cc1	.	.	.	.	16	.
CC(C)CC(COCc1cccc(C(F)(F)F)c1)N1CCN(C(=O)c2cccc(C(F)(F)F)c2)CCC1=O (stereo unspecified)	-11	2	1	-6	30*	26
COC(=O)C1CN(Cc2ccc(OC)cc2)CCS(=O)(=O)N1Cc1cn(Cc2ccc(C)cc2)nn1 (stereo unspecified)	.	.	.	.	-1	.
O=C(Nc1c(-c2ccc3c(c2)OCO3)[nH][nH]c1=O)c1cccc(C(F)(F)F)c1	.	.	.	.	34*	-9
COCc1cn(-c2ccc3c(c2)[C@@]2(CC(=O)N(C)C2c2ccccc2)C(=O)N3CC(C)C)nn1 (stereo partly specified)	.	.	.	.	0	.
Fc1ccc(/C=N/Nc2nn[nH]n2)cc1	-5	-6	0	1	-1	.
O=c1[nH]n2c(=O)c3c([nH]c2c1N=Nc1cccc(C(F)(F)F)c1)CCCC3	3	12	3	74	44*	13
COc1ccc(C(=O)C[n+]2ccc3c(c2)nc(Cc2ccccc2)n3C)cc1	.	.	.	.	10	.
CC(C)CSc1nnc(-c2ccco2)n1C	.	.	.	.	-5	.
COc1cc(OC)cc(-c2c(-c3cccs3)c3cc(Br)ccc3n2C)c1	7	.	-1	18	31*	-28
SMILES	Rv3671c inh	RecA intein inh	UGM FP inh	Mtb bLac sens	CCHF vOTU inh-1	CCHF vOTU inh-2
O=C(O)c1[nH]c2ccccc2c1C(c1cc(Br)ccc1O)c1c(C(=O)O)[nH]c2ccccc12	16	.	4	-1	35*	12
COc1ccc(-n2c(COc3ccc(C)cc3)nnc2SCC(=O)c2ccc(-c3ccccc3)cc2)cc1	.	.	.	.	15	.
O=C1C(Cl)=C(NCCc2ccccc2)C(=O)c2ccccc21	.	.	.	.	83*	33*
CC1(C(=O)Nc2cccc(OC(F)(F)F)c2)Cc2c(-c3cccc(C(F)(F)F)c3)ccnc2O1 (stereo unspecified)	.	.	.	.	40*	-4
CC(=O)Nc1ccc(S(=O)(=O)NC2=C(N3CCN(Cc4ccccc4)CC3)C(=O)c3ccccc3C2=O)cc1	-1	5	-2	1	28	.
Nn1cnnc1N/N=C/c1cccc(Cl)c1Cl	.	-1	-2	5	61*	-1
Cc1cccc(C)c1-n1c(C)cc(/C=N\NC(=O)CC(=O)NC2CCCCC2)c1C	-5	3	4	-2	31*	-4
C[C@@H](CO)N(Cc1cn(Cc2ccccc2)nn1)S(=O)(=O)c1ccccc1Br	.	.	.	.	1	.
O=S1(=O)c2c(cccc2N2CCSCC2)Oc2ccccc2CN1Cc1cn(Cc2ccccc2C(F)(F)F)nn1	.	.	.	.	-2	.
CN(C)c1ccc(/C=C/c2nc3ccccc3c(=O)n2CCO)cc1	5	-5	0	6	30*	-5
Cc1ccc(C)c(C(O)c2ncc(-c3ccc(F)cc3)[nH]2)c1 (stereo unspecified)	.	.	.	.	4	.
Nn1cnnc1N/N=C/c1ccc(F)cc1	-23	0	-1	53	92*	-18
CCCCCCCCN1C(=O)[C@H](CC(=O)N2CCN(C(=O)OCC)CC2)C[C@@]2(C(=O)OC)CC(C)(C)CC=C12	.	.	.	.	32*	22
O=C(CCCN1C(=O)/C(=C/c2cccs2)SC1=S)Nc1cccc(O)c1	-10	8	2	8	15	.
S=c1[nH]nc(-c2cc(-c3ccccc3)n[nH]2)n1N=Cc1c[nH]c2ccccc12	.	.	.	.	-1	.
CCOC(=O)c1c(NC(=O)COC(=O)Cn2cnc3ccccc32)sc2c1CCC(C)C2 (stereo unspecified)	-5	.	-3	-6	47*	9
Nn1cnnc1N/N=C/c1ccccc1C(F)(F)F	-6	4	2	-7	69*	-11
COc1cc(NC(=O)c2ccccc2)c(C)cc1NC(=O)CSc1nnc(-c2ccccc2F)n1-c1ccc(C)cc1	.	.	.	.	19	.
O=C(C1=C(O)C(=O)N(CCN2CCOCC2)C1c1ccc(F)cc1)c1cccs1 (stereo unspecified)	.	2	-1	-8	-3	.
COc1ccc(NS(=O)(=O)c2cc(N=Nc3c(O)[nH]c(=O)[nH]c3=O)ccc2OC)cc1Br	.	.	.	.	15	.
O=C(NCc1ccco1)C1CCCN(S(=O)(=O)c2cccs2)C1 (stereo unspecified)	.	.	.	.	9	.
O=C(C(=O)N1CCN(S(=O)(=O)c2cccc3ccccc23)CC1)c1cccc(C(F)(F)F)c1	.	.	.	.	6	.
CCOC(=O)N=Nc1c(O)n(CC(=O)OC)c2ccccc12	-7	0	-1	-9	9	.
O=C1C(NS(=O)(=O)c2ccc(Br)cc2)=C(N2CCCCC2)C(=O)c2ccccc21	-19	12	1	4	33*	6
